Screening results as filed in PubChem BioAssay.
Bcl-2 Bim block: disrupts Bim peptide binding to human Bcl-2 | Bead-based flow cytometry, Bim peptide-Bcl-2 binding | 0.06% of 190,000 active | inhibition, % at 10 µM | P10415; in the data active = inhibition above about 40%;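 also: 0% = no compound wells with probe peptide and 100% = reference peptide inhibitor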
Bcl-XL Bim block: disrupts Bim peptide binding to human Bcl-XL | Q07817 | bead flow cytometry, fluorescence | inhibition, % at 10 µM | 0.04% of 190,000 active | AID 1007
Bfl-1 Bim block: human Bim-Bfl-1 interaction inhibition | Q16548 | inhibition, % at 10 µM | 0.12% of 190,000 active | AID 1008 | Bead-based flow cytometry, Bim-Bfl-1 binding inhibition;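 also: 0% = wells without compound plus tracer and 100% = blocker peptide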
Bim-Bcl-B: human Bim-Bcl-B interaction inhibition; Q9HD36; bead-based flow cytometry, Bim peptide-Bcl-B binding; inhibition, % at 10 µM; 0.073% of 190,000 active; AID 951;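 also: 0% = tracer peptide without compound and 100% = reference inhibitor peptide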
Wee1 stabilizer: human Wee1 degradation inhibition, primary screen | reporter increase, % at 5 µM | 1.2% of 220,000 active | HeLa Luc-Wee1K328M stability, luciferase luminescence; 100% = proteasome inhibitor MG132 effect;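 active = activation above the mean of all tested compounds plus 3 SD, set per screening run, cut at about 8.8% in these data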;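 also: cells exposed to compound for 20 h before luminescence read; 0% = DMSO alone and 100% = MG132 at 30 µM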
Target sequence (P30291 whole entry K328M): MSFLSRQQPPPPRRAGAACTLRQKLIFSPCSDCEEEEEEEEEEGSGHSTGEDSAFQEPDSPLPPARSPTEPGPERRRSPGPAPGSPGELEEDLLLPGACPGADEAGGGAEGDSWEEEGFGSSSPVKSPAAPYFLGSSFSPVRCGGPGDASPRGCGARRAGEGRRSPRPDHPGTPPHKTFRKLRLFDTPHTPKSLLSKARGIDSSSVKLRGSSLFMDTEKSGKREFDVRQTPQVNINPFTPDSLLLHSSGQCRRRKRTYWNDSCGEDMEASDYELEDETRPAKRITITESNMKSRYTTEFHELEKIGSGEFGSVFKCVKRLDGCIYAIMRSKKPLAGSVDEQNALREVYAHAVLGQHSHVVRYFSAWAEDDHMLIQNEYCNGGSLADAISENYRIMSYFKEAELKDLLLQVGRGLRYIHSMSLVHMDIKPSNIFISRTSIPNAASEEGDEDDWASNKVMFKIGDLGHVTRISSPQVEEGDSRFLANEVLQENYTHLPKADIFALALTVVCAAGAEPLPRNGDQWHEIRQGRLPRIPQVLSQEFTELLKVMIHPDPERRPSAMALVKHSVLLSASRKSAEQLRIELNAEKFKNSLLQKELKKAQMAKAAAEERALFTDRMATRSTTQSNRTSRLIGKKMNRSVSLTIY
Bim-Bcl-W: human Bim-Bcl-W interaction inhibition | inhibition, % at 10 µM | Q92843 | 0.02% of 190,000 active | bead-based flow cytometry, Bim peptide-Bcl-W binding;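 also: 0% = bound tracer without compound and 100% = peptide blocker; higher means less fluorescent Bim peptide bound to Bcl-W beads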
Bim-Bcl-XL DR: confirmation of regulators of human Bim-Bcl-XL interaction. inhibition of binding at 100 µM. shares compounds with Bfl-1 Bim block. bead-based flow cytometry, Bim-Bcl-XL binding. 40 tested, under 10 active. AID 2084; call rule not given here
Wee1 degr conf: confirmation of human Wee1 degradation inhibitors; shares compounds with Wee1 stabilizer; HeLa Luc-Wee1K328M degradation, luminescence; vehicle 0%, proteasome-blocked wells 100%; activation, % at 5 µM; 4% of 1,100 active; AID 1410; in the data active = activation above about 8.9%
Numbers without * were called inactive; x = not tested or not shown. In the library only some 1.4% were active in any assay of this set; here they are far more common. Rule as the data show it, unless noted: active = inhibition above about 40%.

SMILES	Bcl-2 Bim block	Bcl-XL Bim block	Bfl-1 Bim block	Bim-Bcl-B	Wee1 stabilizer	Bim-Bcl-W	Bim-Bcl-XL DR	others
Cc1c(Br)cc(C(=O)N2CCN(CCO)CC2)c(C)c1C	-12	-26	-19	-11	-3	-4	x
O=c1cc(/C=C/c2ccccc2)oc2ccccc12	-5	-2	-8	-6	12*	1	x	Wee1 degr conf=5
O=C(NC(=S)N(CCO)Cc1ccccc1)c1ccc(S(=O)(=O)N2CCCC2)cc1	0	-4	-2	-9	-2	-3	x
CCN1C/C(=C\c2cccc(C)c2)c2nc3ccccc3c(C(=O)O)c2C1	-13	-14	-10	-14	-1	0	x
O=C(O)/C(=C\c1ccccc1OC(F)F)Sc1nnc(-c2ccc(F)cc2)o1	-2	-1	-1	-2	1	0	x
CCCC(C)C(=O)OCC(=O)NCc1ccc(OC)c(OC)c1 (stereo not drawn)	-3	-3	-9	-4	14*	0	x	Wee1 degr conf=-2
CCN(CC)c1ccc(NC(=O)c2ccccc2Br)cc1S(=O)(=O)Nc1ccccc1OC	2	-2	33	-33	2	2	-10
CN(/N=C\c1ccc(O)c(O)c1)c1nc(-c2ccccc2)cc(-c2ccccc2)n1	0	-2	5	-1	-2	0	x
BrC(/C=N/N1CCN(Cc2ccccc2)CC1)=C/c1ccccc1	x	x	x	x	23*	x	x	Wee1 degr conf=2
CN1CCN(C(=O)CSc2ccc(C(F)(F)F)cc2[N+](=O)[O-])CC1	-3	-6	0	-7	-1	-4	x
CCN(CC)c1ccc(NC(=O)c2ccccc2F)cc1S(=O)(=O)Nc1ccccc1OC	4	-6	29	-31	-2	3	-11
Cc1onc(-c2ccccc2Cl)c1C(=O)OCC(=O)c1c(N)n(C)c(=O)n(C)c1=O	-5	-2	-8	-4	0	-4	x
CCOC(=O)c1[nH]c2c(c1-c1ccccc1)C(=O)CC(c1ccc(OC)c(OC)c1)C2 (stereo not drawn)	0	-4	-1	-4	20*	-3	x	Wee1 degr conf=1
CN(Cc1c(F)cccc1Cl)C(=O)C1CC(=O)N(CCc2ccccc2)C1 (stereo not drawn)	-3	0	-10	-1	12*	0	x	Wee1 degr conf=2
O=C(NCc1cccc(CNC(=O)C(=O)NCc2ccco2)c1)C(=O)NCc1ccco1	1	0	-1	-3	1	1	x
O=C1NC(=Nc2ccc(F)cc2)SC1Cc1ccc(F)cc1 (stereo not drawn)	x	x	x	x	3	x	x
COc1ccccc1CC(=O)Nc1ccc(-c2noc(COc3cccc(C)c3C)n2)cc1	-4	-3	-1	-4	11*	-3	x	Wee1 degr conf=6
O=C(CNC(=O)c1cccc(F)c1)OCC(=O)N1CCN(C(=O)c2ccco2)CC1	x	x	x	x	-2	x	x
CCCS(=O)(=O)Nc1cc(C(F)(F)F)ccc1OCCOC	-9	5	-12	-9	-2	-1	x
O=C(N/N=C/C=C/c1ccccc1)c1ccc(Br)cc1	-8	-6	-12	-4	0	-1	x
CCc1sc(C(=O)Nc2cccc(C(C)=O)c2)cc1C	6	18	10	12	-1	14	x
S=c1[nH]cc(-c2ccccc2)n1-c1ccccc1	1	0	17	-19	2	2	-3
CC(C)COP(=O)(OCC(C)C)C(O)c1ccc(N(C)C)cc1 (stereo not drawn)	x	x	x	x	-2	x	x
CCn1c(Cc2ccccc2)n[nH]c1=S	x	x	x	x	-2	x	x
O=C(O)CCNC(=O)C12CC3CC(CC(C3)C1)C2	-1	-1	0	-2	-1	0	x
SMILES	Bcl-2 Bim block	Bcl-XL Bim block	Bfl-1 Bim block	Bim-Bcl-B	Wee1 stabilizer	Bim-Bcl-W	Bim-Bcl-XL DR	others
O=C(O)c1cccc(N2C(=O)c3cccc(Oc4ccc(Cl)cc4)c3C2=O)c1	-1	-2	-15	-3	-1	-3	x
CNC(=O)CSc1nnc(C2CC2)n1-c1ccccc1	-5	-1	-5	-1	1	-1	x
COc1cc(C(=O)NCCOc2cccc3cccnc23)cc(OC)c1OC	-4	0	-2	-4	2	0	x
Cn1c(=NC(=O)COc2ccccc2)sc2ccccc21	-4	-1	-8	-6	0	-3	x
Cc1ccc(-c2cc(-c3ccc(F)cc3)c(C#N)c(N)n2)o1	3	-1	32	-5	5	2	3.6
O=C(Nc1ccccn1)c1csc2c1CCCC2	1	3	2	-1	18*	3	x	Wee1 degr conf=5
COc1ccc(NC(=S)Nc2cc(C(F)(F)F)ccc2F)cc1	-5	-5	-7	-6	-1	-2	x
CCCn1nnc(NC(=O)COc2ccc(C3CCCCC3)cc2)n1	4	1	2	0	0	0	x
CC1=C(C)CS(=O)N(c2ccc(S(N)(=O)=O)cc2)C1 (stereo not drawn)	1	-3	10	-8	-1	0	x
COc1ccc(Nc2oc(-c3ccc(OC)cc3)nc2C#N)cc1	x	x	x	x	11*	x	x	Wee1 degr conf=9.6*
O=C1CC(c2cccs2)Cc2nc(NC(=O)C3CC3)ncc21 (stereo not drawn)	x	x	x	x	4	x	x
Cc1ccc(C=NNC(=O)CSc2nnc(-c3ccc(Cl)cc3)n2-c2ccccc2)o1	x	x	x	x	x	x	6.6
Cc1ccccc1C1=Nn2c(nnc2-c2ccco2)SC1	x	x	x	x	5	x	x
CCc1ccc(C2c3[nH]c4ccccc4c3CCN2C(=O)CNC(N)=O)cc1 (stereo not drawn)	-7	-2	-4	-5	23*	-3	x	Wee1 degr conf=0
COc1ccc(C(=O)C2CCCN(C(=O)c3ccc4cc[nH]c4c3)C2)c(C)c1 (stereo not drawn)	-3	-2	-5	-4	1	0	x
c1ccc(C2Nc3ccccc3-c3nc4ccccc4n32)cc1 (stereo not drawn)	-4	-5	-4	0	15*	-2	x	Wee1 degr conf=-3
CCOc1ccc(CN(CCO)CCO)cc1[N+](=O)[O-]	-5	-4	-1	-2	9.0*	-3	x
COc1ccc(-c2nc(-c3ccc4c(c3)OCO4)[nH]c2-c2ccc(OC)cc2)cc1	4	-5	0	-5	13*	0	x	Wee1 degr conf=0
CC(C)Cn1c(-c2ccc(C#N)cc2)nc2c1c(=O)[nH]c(=O)n2CC(C)C	-13	-10	-19	-8	36*	-1	x	Wee1 degr conf=1
Cc1cc(C)c(NS(=O)(=O)c2ccc(NC(=O)/C=C/C(=O)O)cc2)c(C)c1	-8	-10	-14	-9	5	-6	x
O=C(CCS(=O)(=O)c1ccccc1)Nc1ccc(N2CCOCC2)cc1	2	-2	3	0	11*	0	x	Wee1 degr conf=-2
CCOC(=O)c1cc(CC)sc1/N=C/C1C(=O)CCCC1=O	-5	-4	-7	-5	-2	1	x
O=C1/C(=C\c2ccco2)NC(=S)N1c1ccccc1	11	0	32	-29	-3	8	0.95
